“And” between values parts separate entries of the source, which are not always exact repeats. Equal entries are not always repeated. ± gives the standard deviation of the averaged measurements.
Key:
Molm13 = assay: cell viability relative to DMSO control (bortezomib = 0%); higher = less growth inhibition; conditions: 10 nM; 72 h
In short: (§1)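 FLT3-ITD+ acute myeloid leukemia cells were dispensed onto a library of 679 approved and investigational compounds in 384-well plates, at 1000 cells per well in 50 µL and a single 10 nM dose, for 72 h. The screen was run in duplicate. Cell viability was read by CellTiter-Glo luminescence on an EnVision reader. Values were converted to percentages by per-plate linear regression between DMSO-treated cells (100%) and positive-control-treated cells (0%).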

Mv4-11 = assay: as above; conditions: 10 nM; 72 h
In short: as §1

Structure (SMILES) | cell viability (Molm13) | cell viability (Mv4-11)
COc1ccc2c3n(c(=NC(=O)c4cccnc4)nc2c1OC)CCN3 | 88.7 ± 7% | 102 ± 2.9%
NC(=O)c1ccc2nc(-c3ccc(Oc4ccc(Cl)cc4)cc3)[nH]c2c1 | 100 ± 13% | 114 ± 6.3%
CCN(CC)CCNC(=O)c1c(C)[nH]c(/C=C2\C(=O)Nc3ccc(F)cc32)c1C [Sunitinib (malate)] | 50.3 ± 5.7% | 63.4 ± 1.2%
COc1cc2c(Nc3ccc(NC(=O)c4ccccc4)cc3)ncnc2cc1OCCCN1CCOCC1 | 87.8 ± 50% | 120 ± 19%
Cc1cnc(-c2cnc(NCCNc3ccc(C#N)cn3)nc2-c2ccc(Cl)cc2Cl)[nH]1 | 104% and 111% | 105% and 110%
COc1cc(OC)c(/C=C/S(=O)(=O)Cc2ccc(OC)c(NCC(=O)O)c2)c(OC)c1 | 99.3 ± 23% | 124 ± 8.1%
COc1cc2nccc(Oc3ccc(NC(=O)C4(C(=O)Nc5ccc(F)cc5)CC4)cc3)c2cc1OC [XL184(Cabozantinib malate)] | 15 ± 7.9% | 42 ± 6.5%
N#CCNC(=O)c1ccc(-c2ccnc(Nc3ccc(N4CCOCC4)cc3)n2)cc1 [Momelotinib (CYT387)] | 98.5 ± 17% | 110 ± 16%
C=CC(=O)Nc1cccc(Nc2nc(Nc3ccc(OCCOC)cc3)ncc2F)c1 | 103 ± 10% | 110 ± 6.4%
Cc1ccc(-c2csc3ncnc(SCCC(=O)O)c23)cc1 | 108 ± 3.3% | 117 ± 10%
CN(N=O)C(=O)N[C@@H](C=O)[C@@H](O)[C@H](O)[C@H](O)CO [Streptozocin] | 89.4 ± 24% | 108 ± 4.5%
CCN1CCN(Cc2ccc(C(=O)Nc3ccc(C)c(Oc4ccc5c(c4)CC(=O)N5)c3)cc2C(F)(F)F)CC1 | 110 ± 13% | 114 ± 6.1%
C[C@H](Nc1ncnc2nc[nH]c12)c1cc2cccc(Cl)c2c(=O)n1-c1ccccc1 [Duvelisib (IPI-145, INK1197)] | 111 ± 14% | 111 ± 15%
CC(C)c1cnn2c(NCc3ccccc3)cc(NCCCCCCN)nc12 | 105 ± 20% | 84 ± 18%
N#C/C(=C\c1ccc(O)c(O)c1)C(=O)Nc1ccccc1 | 106 ± 6.4% | 115 ± 17%
CCCCCCCCCCCCCCCCOP(=O)([O-])OCC[N+](C)(C)C [Miltefosine] | 76.2 ± 20% | 102 ± 7.5%
CN1CCN(S(=O)(=O)c2ccc(-c3cnc(N)c(C(=O)Nc4cccnc4)n3)cc2)CC1 | 95.5 ± 17% | 100 ± 0.48%
O=C(O)c1ccc(-c2c[nH]c3ncc(-c4ccccc4)cc23)cc1C1CCCC1 | 107 ± 1.1% | 96 ± 2.7%
O=C1Nc2cc(Br)ccc2/C1=C1/Nc2ccccc2/C1=N\O | 109 ± 2.3% | 91.4 ± 8.7%
COc1cc2ccc(=O)oc2cc1O [Scopoletin] | 102.2 ± 0.33% | 109.9 ± 0.78%
COc1cc(N2CCOCC2)ccc1Nc1ncc(Cl)c(Nc2ccccc2NS(C)(=O)=O)n1 | 108 ± 10% | 111 ± 24%
Cc1cc(Nc2nn(-c3ccccc3)c(=O)c3ccccc23)n[nH]1 [Phthalazinone pyrazole] | 94.1 ± 9.4% | 101 ± 15%

Structure (SMILES) | cell viability (Molm13) | cell viability (Mv4-11)
Cc1ncc(CO)c(CO)c1O [Pyridoxine] | 95.3 ± 26% | 114 ± 20%
Nc1cc(C(F)(F)F)c(-c2cc(N3CCOCC3)nc(N3CCOCC3)n2)cn1 [BKM120 (NVP-BKM120, Buparlisib)] | 93.7 ± 4.8% | 99.8 ± 2.8%
C[C@@]1(C(=O)Nc2ccc(F)nc2)CCCN1c1nc(Nc2cc(C3CC3)n[nH]2)c2cccn2n1 | 117 ± 2.5% | 127 ± 2.5%
COc1cc(N2CCC(N)CC2)ccc1Nc1ncc(Cl)c(-c2c[nH]c3ccccc23)n1 | 86 ± 2.5% | 93.3 ± 5.9%
C=CCc1ccc(O)c(-c2ccc(O)c(CC=C)c2)c1 [Honokiol] | 105 ± 5.5% | 112 ± 14%
CNC(=O)c1cccc(-c2ccc3c(N4CCOC[C@@H]4C)nc(N4CCOC[C@@H]4C)nc3n2)c1 | 83.69 ± 0.63% | 98.5 ± 20%
CN1CCC(CNc2ccc3ncc(-c4cccc(OC(F)(F)F)c4)n3n2)CC1 [SGI-1776 free base] | 92.3 ± 5.5% | 97.7 ± 14%
Cc1ccc(NC(=O)c2ccc(CN3CCN(C)CC3)cc2)cc1Nc1nc(-c2cccnc2)cs1 [Masitinib (AB1010)] | 98.2 ± 12% | 116 ± 26%
CCCCNc1ncc(C(=O)NCc2ccc(-n3ccnc3)cc2)c(NC2CCC(O)CC2)n1 (stereo not drawn) | 103 ± 5.1% | 115.2 ± 0.28%
CC(C)n1nc(-c2cc3cc(O)ccc3[nH]2)c2c(N)ncnc21 | 103 ± 11% | 96.2 ± 30%
CC(=O)Nc1cccc(-n2c(=O)n(C3CC3)c(=O)c3c(Nc4ccc(I)cc4F)n(C)c(=O)c(C)c32)c1 | 101 ± 25% | 107 ± 1.9%
Oc1cccc(-c2nc(N3CCOCC3)c3sccc3n2)c1 [PI3-Kinase ? Inhibitor 2] | 108.6 ± 0.5% | 120 ± 22%
C=CCn1c(=O)c2cnc(Nc3ccc(N4CCN(C)CC4)cc3)nc2n1-c1cccc(C(C)(C)O)n1 | 93.6 ± 20% | 95.2 ± 2.1%
O=C(NOC[C@H](O)CO)c1ccc(F)c(F)c1Nc1ccc(I)cc1F | 89.4% and 96.2% | 95.5% and 86.8%
NC[C@@](O)(c1ccc(Cl)cc1)c1ccc(-c2cn[nH]c2)cc1 | 108 ± 8.3% | 123 ± 20%
CNC(=O)c1ccccc1Sc1ccc2c(/C=C/c3ccccn3)n[nH]c2c1 [Axitinib] | 120 ± 7% | 118 ± 10%
COc1cc2ncnc(Sc3nnc(C)s3)c2cc1OC | 127 ± 30% | 115 ± 14%
CN(C)CCCn1cc(C2=C(c3c[nH]c4ccccc34)C(=O)NC2=O)c2ccccc21 [Bisindolylmaleimide I] | 94.6 ± 15% | 67.1 ± 44%
O=C(O)c1cc(O)c2c(c1)[C@@H]([C@H]1c3cc(C(=O)O)cc(O)c3C(=O)c3c(O[C@@H]4O[C@H](CO)[C@@H](O)[C@H](O)[C@H]4O)cccc31)c1cccc(O[C@@H]3O[C@H](CO)[C@@H](O)[C@H](O)[C@H]3O)c1C2=O [Sennoside B] | 101 ± 12% | 91.4 ± 16%
COc1cc2nccc(Oc3ccc(NC(=O)NC4CC4)c(Cl)c3)c2cc1C(N)=O [Lenvatinib (E7080)] | 112 ± 6.8% | 123 ± 14%
COc1cc2nccc(Oc3ccc(NC(=O)Nc4ccc(F)cc4F)c(F)c3)c2cc1OC | 98.1 ± 2.7% | 103 ± 5.7%
CCOc1cc(/C=C(\C#N)C(N)=O)cc(CSc2ccccc2)c1O | 101 ± 44% | 115 ± 15%

Reference: the supplement of paper PMC8699584
